# Reference: article PMC6792352, “Limited Chemical Structural Diversity Found to Modulate Thyroid Hormone Receptor in the Tox21 Chemical Library” (Environmental Health Perspectives, 2019)
# Structures can show the parent of a compound that is named as a salt.
# Test system: thyroid hormone receptor (endogenous TRα and TRβ)
# Parameters: species or system GH3-TRE-Luc (rat pituitary); GH3-TRE-Luc luciferase reporter, antagonist mode against 1 nM T3, loss of signal, qHTS
# Details: antagonist mode, 1 nM T3, no GH3 cytotoxicity hit, read-out: Average AC50 (uM) GH3-TRE-Antag
row,Compound,AC50
1,CCCCSP(=O)(SCCCC)SCCCC [Tribufos],50.4 µM
2,C[C@]12CC[C@H]3[C@@H](CCC4=CC(=O)CC[C@@]43C)[C@@H]1CC[C@@H]2O [Testosterone],59 µM
3,"Oc1ccc(Cl)c(Cl)c1 [3,4-Dichlorophenol]",59.5 µM
4,CCCCCCCCCCCCBr [1-Bromododecane],93.3 µM
5,C=CC(=O)OCCO [2-Hydroxyethyl acrylate],51.5 µM
6,O=c1c2ccccc2c(=O)c2c1cc(Cl)c1[nH]c3c([nH]c12)c(Cl)cc1c(=O)c2ccccc2c(=O)c13 [D&C Blue No. 9],57.8 µM
7,CCOP(=S)(OCC)Oc1cc(C)nc(C(C)C)n1 [Diazinon],46.4 µM
8,COC(=O)c1c(C(F)F)nc(C(F)(F)F)c(C2=NCCS2)c1CC(C)C [Thiazopyr],> 90 µM
9,CNC(=O)Oc1cccc(N=CN(C)C)c1 [Formetanate hydrochloride],70.8 µM
10,CNC(=O)Oc1ccccc1C(=O)Nc1ccccc1 [Anilamate],> 50 µM
11,C[C@H](CN1CCOCC1)C(C(=O)N1CCCC1)(c1ccccc1)c1ccccc1 [Dextromoramide tartrate],56.7 µM
12,CC(=O)[C@H]1CC[C@H]2[C@@H]3CC[C@@H]4C[C@H](O)CC[C@]4(C)[C@H]3CC[C@]12C [Eltanolone],13.6 µM
13,ClC1(Cl)C2(Cl)C3(Cl)C4(Cl)C(Cl)(Cl)C5(Cl)C3(Cl)C1(Cl)C5(Cl)C24Cl (centres unmarked) [Mirex],> 90 µM
14,CN(C)c1ccc(C(c2ccccc2)c2ccc(N(C)C)cc2)cc1 [Leucomalachite green],20.8 µM
15,"Oc1c(Br)cc(Br)cc1Br [2,4,6-Tribromophenol]",> 50 µM
16,CCCSP(=O)(OCC)Oc1ccc(Br)cc1Cl (centres unmarked) [Profenofos],> 50 µM

row,Compound,AC50
1,C=C(Cl)CSC(=S)N(CC)CC [Sulfallate],86.5 µM
2,C[C@]12CCC(=O)C[C@@H]1CC[C@@H]1[C@@H]2CC[C@@]2(C)[C@H]1CC[C@]2(C)O [Mestanolone],10.8 µM
3,"COc1cc(CC(C)N)cc2c1OCO2 (centres unmarked) [1-(7-Methoxy-1,3-benzodioxol-5-yl)propan-2-amine hydrochloride]",48.3 µM
4,O=C(O)C(F)(F)C(F)(F)C(F)(F)C(F)(F)C(F)(F)C(F)(F)C(F)(F)F [Ammonium perfluorooctanoate],77.1 µM
5,O=[N+]([O-])c1ccc(Oc2ccc(C(F)(F)F)cc2[N+](=O)[O-])cc1 [Fluorodifen],> 90 µM
6,CCN(CC)C(=O)[C@@H]1C=C2c3cccc4[nH]cc(c34)C[C@H]2N(C)C1 [Lysergide],> 50 µM
7,O=C(O)Cc1ccccc1 [Phenylacetic acid],18.1 µM
8,Cc1ccc2c(c1)[C@]13CCCC[C@@H]1[C@H](C2)N(C)CC3 [Dimemorfan phosphate],42.3 µM
9,C[C@]12CC[C@H]3[C@@H](CCC4=C(Cl)C(=O)CC[C@@]43C)[C@@H]1CC[C@@H]2O [Clostebol],29.2 µM
10,CC(C)=CC1C(C(=O)OCN2C(=O)C3=C(CCCC3)C2=O)C1(C)C (centres unmarked) [Tetramethrin],> 50 µM
11,CC(C)NC(C)Cc1ccc(I)cc1 (centres unmarked) [Iofetamine hydrochloride],22.3 µM
12,"Brc1ccc(Oc2cc(Br)c(Br)cc2Br)c(Br)c1 [2,2',4,4',5-Pentabromodiphenyl ether]",39.4 µM
13,NC(=S)Nc1ccccc1 [1-Phenyl-2-thiourea],43.9 µM
14,O=C1C(=O)c2cccc3cccc1c23 [Acenaphthenequinone],76.1 µM
15,CC(C)(C)c1ccccc1OP(=O)(Oc1ccccc1)Oc1ccccc1 [tert-Butylphenyl diphenyl phosphate],88.4 µM
16,CC[C@@H](O)C(C[C@@H](C)N(C)C)(c1ccccc1)c1ccccc1 [(+)-alpha-Methadol hydrochloride],55.7 µM
